# According to PubChem BioAssay AID504834 (National Center for Advancing Translational Sciences (NCATS), 2011):
# About 22,000 (6.9%) of roughly 320,000 compounds were called active. Inconclusive results (about 27%) are left out. For the sample, actives were picked, then their nearest neighbours and some compounds at random. Unmarked numbers belong to inactive results. The call rests on the fitted dose curve; in most records, active means well fitted inhibition curve with a large enough effect; inconclusive means small, poorly fitted or top-dose-only effect, or another doubt; inactive means no such curve, though single readings can be large or run the other way.
# Assay: Primary qHTS for delayed death inhibitors of the malarial parasite plastid, 96 hour incubation
# Settings: P. falciparum luciferase reporter growth; series mostly up to 28.7 µM; activity change, negative = inhibition: at the top concentration
# Excerpt: The goal of this screen is to discover new antimalarial compounds that act by inhibiting the development of the apicoplast in the malarial parasite Plasmodium falciparum. The biochemical processes that make this organelle essential for erythrocytic stage parasites are not well understood. However, antibiotics such as azithromycin and tetracycline, which target the apicoplast translational machinery, have a potent antimalarial effect.
# We have developed a cell-based assay that measures parasite growth based on the expression of an integrated copy of a firefly luciferase reporter. To detect small molecules that cause this "delayed death" phenotype, erythrocytes infected with the luciferase-expressing parasites were incubated with compounds for either one or two generations, corresponding to 48 and 96 hours, respectively. Compounds that inhibit parasite growth in the second generation, but not the first, should be enriched in antimalarials that target the apicoplast. Growth inhibition is detected by a decrease in luciferase activity.
# Assay Provider: David Fidock and Eric Ekland, Columbia University
# Keywords: NIH Roadmap, MLPCN, MLI, MLSMR, qHTS, NCGC, qHTS, malaria, luciferase, viability
# Four microliters of infected erythrocytes (2% hematocrit, 0.05% parasitemia final concentration) in culture medium were dispensed and the plates incubated for 96 hours at 37 C in 5% CO2. Two microliters of luciferase detection reagent was added and luminescence was detected by a ViewLux (PerkinElmer) reader.
# On the % scale 0 is the no-effect control and ±100 the full control effect; potency means the concentration at half of the fitted maximal effect.
Structure (SMILES),"activity change, negative = inhibition [%]",Potency
Cc1cc(NC(=O)CN2CCC(O)(c3cccc(F)c3)CC2)no1,0,
O=C(/C=C/c1cccc([N+](=O)[O-])c1)N1CCN(Cc2ccccc2)CC1,16.1,
Cc1nc2ccccc2c(=O)n1-c1ccc(NS(=O)(=O)c2ccc(F)cc2F)cc1,17.4,
CC(NCCc1ccc(S(N)(=O)=O)cc1)C(=O)NCc1ccccc1 (configuration not stated),-7.88,
COc1cccc(-c2nn(C)c3sc(C(=O)N4CCN(c5ccccc5)CC4)cc23)c1,-0.824,
O=C(O)/C=C/c1cn(-c2ccccc2)nc1-c1cccs1,54.1,
Cc1ccc2c(c1)C1CN(C)CCC1N2C(=O)c1ccccc1NS(=O)(=O)c1ccc(F)cc1C (configuration not stated),,9.28 µM (active)
Cc1sc2c(c1C)c(=O)n(-c1ccccc1)c(=O)n2CC(=O)NCC1CCCO1 (configuration not stated),48.7,
CCCNC(=O)c1c(N)n(-c2ccc(S(N)(=O)=O)cc2)c2nc3ccccc3nc12,38.1,
Cc1cccc(NC(=O)Cn2cc(C(=O)c3ccco3)c3ccccc32)c1,191,
Cc1ccc(NC(=O)Cc2nnc(SCC(=O)Nc3nncs3)n2C)cc1,-28.1,
Cc1nc2nc(C)c(NS(=O)(=O)c3ccc(C(C)(C)C)cc3)c(=O)n2[nH]1,26.3,
CN(C)CCCNC(=S)N1CCN(c2nc(-c3ccccc3)cs2)CC1,0,
CC1Cc2nc(SCC(=O)Nc3ccccc3F)n(C)c(=O)c2S1 (configuration not stated),27.8,
CNC(=O)c1ccsc1NC(=O)c1ccc(S(=O)(=O)N2CCc3ccccc32)cc1,,11.7 µM (active)
CCOC(=O)N1CCN(S(=O)(=O)c2ccc(Br)cc2)CC1,-3.72,
CC(=O)C(C)n1cnc2scc(-c3ccc(C)cc3)c2c1=O (configuration not stated),-25.2,
O=C(O)c1ccc(NC(=O)c2cn(-c3ccccc3)nc2-c2ccc(Cl)cc2)cc1,47.7,
COc1ccc(CCNC(=O)CN(C)S(=O)(=O)c2ccc3nc(C)sc3c2)cc1OC,4.32,
O=C(Nc1ccc(-n2cccn2)cc1)C1CCN(Cc2ccsc2)CC1,31.9,
Cc1cccc(NC(=O)Cn2c(=O)n(Cc3ccccc3)c(=O)c3c(C)c(C)sc32)c1,,14.7 µM (active)
Cc1nn(-c2ccccc2)c(C)c1/C=N/NC(=O)CSc1nc2ccccc2c(=O)n1-c1ccccc1,-19.8,
CCOC(=O)c1cc2c(n(-c3ccc(C)cc3)c1=O)CCCC2=O,26.5,

Structure (SMILES),"activity change, negative = inhibition [%]",Potency
COc1ccccc1C1C(C(N)=O)=C(C)Nc2nc(CCCO)nn21 (configuration not stated),9.37,
O=C(O)c1cc(S(=O)(=O)NC2CCCc3ccccc32)ccc1O (configuration not stated),5.45,
O=C(CCNS(=O)(=O)c1cccs1)N1CCN(c2ccc(F)cc2)CC1,-21.8,
COc1ccccc1NC(=O)CSc1nnc(C)n1CC1CCCO1 (configuration not stated),0.0774,
Cc1cc(O)ccc1-c1cnc2ccccc2n1,,2.62 µM (active)
CC(=O)c1c(C)n(-c2ccc(N(C)C)cc2)c2ccc(OCC(N)=O)cc12,,9.28 µM (active)
Cc1cc(-c2n[nH]c(=S)n2/N=C/C(Br)=C/c2ccccc2)n[nH]1,0,
O=C(Nc1nnc(SCc2c(Cl)cccc2Cl)s1)c1cccc([N+](=O)[O-])c1,1.35,
CC1CCc2[nH]c3ccc(C(=O)N(C)CC(=O)Nc4cccc(F)c4)cc3c2C1 (configuration not stated),-0.213,
O=C(/C=C/c1cccs1)c1cc(Cl)ccc1OC(=O)N1CCOCC1,,8.28 µM (active)
CC(C)(C)c1ccc(C(=O)N2CCC(C(=O)N3CCCCC3)CC2)cc1,-25.9,
O=C(O)Cc1csc(NC(=O)CSc2nnnn2-c2ccc(O)cc2)n1,19.6,
COCCn1c(SCC(=O)Nc2cc(Cl)ccc2OC)nc2c(c1=O)SC(C)C2 (configuration not stated),,3.7 µM (active)
Cc1c(C(=O)OCC(=O)N2CCCC2=O)oc2ccccc12,20,
O=C(COc1ccccc1)N1CCN=C1SCc1cccc(F)c1,8.33,
COc1cc(C(C(=O)NC2CCCC2)N(Cc2ccccc2)C(=O)c2snc(C(N)=O)c2N)ccc1O (configuration not stated),-1.49,
CCOc1ccc(CN(CCCl)CCCl)cc1C(=O)OC,64.7,
COc1ccc2nc(N3CCCC(O)C3)c(C#N)cc2c1 (configuration not stated),18.5,
O=S(=O)(c1cccc(-c2nnc(SC(F)F)n2-c2ccccc2)c1)N1CCCCC1,,7.38 µM (active)
O=C(CCc1nc2sc3c(c2c(=O)[nH]1)CCCC3)NCC(=O)Nc1ccccc1Br,13.4,
COc1cc(C(C)=O)ccc1OC(=O)CN1C(=O)c2ccccc2C1=O,13.4,
CCn1nnnc1SCC(=O)c1ccc(C)cc1C,,7.38 µM (active)
O=C(C1CC1)N1CCN=C1SCc1ccc(Cl)cc1,7.45,

Structure (SMILES),"activity change, negative = inhibition [%]",Potency
O=C(CCNS(=O)(=O)c1ccc(Br)s1)NCc1ccccc1Cl,3.9,
O=[N+]([O-])c1cc([N+](=O)[O-])c2cccnc2c1O,-7.46,
Cc1cccc2c1N(CC(=O)OC(C)C)C(=O)C2=O,38.3,
COc1ccc(C2NC(=O)C(=O)/C2=C(\O)c2ccc(Cl)cc2)cc1OC (configuration not stated),-2.4,
COc1ccccc1NC(=O)C1=C(C)Nc2ncnn2C1c1ccc(C)o1 (configuration not stated),-29.5,
Cc1csc(NC(=O)C2=COCCO2)n1,121,
CCOc1ccc(S(=O)(=O)NCCCn2ccnc2)cc1NC(C)=O,,13.1 µM (active)
O=C(O)C1CCC(CNS(=O)(=O)c2ccc(Br)cc2)CC1 (configuration not stated),2.75,
O=c1[nH]c2ccc(S(=O)(=O)N3CCCC3)cc2[nH]1,35.6,
O=C(Cc1ccc(Br)cc1)NCCN1CCOCC1,0.209,
CN(CCC1CCOCC1)C(=O)CC1C(=O)NCCN1Cc1cccc(F)c1 (configuration not stated),81.9,
CCCOc1ccc(CN(CCO)CCO)cc1C(=O)OC,,8.28 µM (active)
COc1cccc(NC(=O)CSc2nnc(-c3cccnc3)o2)c1,57.6,
O=C(Nc1nc(-c2ccc3c(c2)OCO3)cs1)c1ccncc1,,4.15 µM (active)
CC1(C)NC(=O)N(CC(=O)Nc2cc(C(F)(F)F)cc(C(F)(F)F)c2)C1=O,0,
O=C(OCc1nnc(-c2ccccc2)o1)c1cc(=O)[nH]c2ccccc12,10.2,
N#Cc1ccc(S(=O)(=O)NCC(=O)OCC(=O)NCCc2ccccc2)cc1,0.639,
CN(C(=O)COC(=O)CCCc1c[nH]c2ccccc12)c1c(N)n(Cc2ccccc2)c(=O)[nH]c1=O,2.5,
CC(OC(=O)CN1C(=O)c2ccccc2C1=O)C(=O)c1ccccc1 (configuration not stated),13.1,
CCn1c(Cc2ccccc2)nnc1SCc1nc2ccccc2c(=O)[nH]1,9.46,
COc1ccc2nc(N3CCN(C(=O)c4ccc([N+](=O)[O-])o4)CC3)sc2c1,,0.738 µM (active)
